Bioassay records as filed in PubChem BioAssay.
Tgondii IFNg: inhibitors of Toxoplasma gondii growth with IFN-gamma; activity change, negative = inhibition, % (test concentration not listed); AID 1259416; 69,000 compounds, 3.8% hits; Toxoplasma gondii growth in IFN-gamma-treated host cells; active compounds read low; in the data active = activity change below about -70%, passing the limit was not always enough;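 note: host cells are HeLa cells infected with Toxoplasma gondii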
Large screens that a line does not name were inactive; ! = not active in a repeat. This excerpt belongs to a sample that is enriched for hits.

CC(=O)c1ccc(-c2cccs2)s1	none
COc1ccc(Cl)cc1S(=O)(=O)N1CCC2(CC1)Nc1cc(C)ccc1-n1cccc12	none
c1ccc(Nc2ccc(-n3cnnc3)cn2)cc1	none
Cc1oc(-c2ccccc2Cl)nc1CN1C(=O)C(O)(c2ccccc2)c2ccccc21 (configuration not stated)	Tgondii IFNg -96
CCOc1ccccc1NS(=O)(=O)c1cccs1	none
O=S(=O)(C1CC1)N1CCOC2(CCCN(c3cccc(F)c3)C2)C1 (configuration not stated)	none
Nc1nc(NCC2CCOCC2)cc(N2CCOCC2)n1	none
Cc1onc(-c2c(F)cccc2Cl)c1-c1nnc(-c2ccc(C(F)(F)F)cc2)o1	Tgondii IFNg -99
Cc1ccc(OCc2nc(Cc3nc(-c4ccccc4)oc3C)no2)cc1	none
COCCN(C)c1nc(C2CCN(Cc3ccco3)CC2)cc2c1ncn2C	none
CCN1CCC2(CN(c3ncccn3)CC23CCN(Cc2ccccn2)CC3)C1=O (configuration not stated)	none
Cc1cccc(NC(=O)CN2C(=O)CCc3cc(S(=O)(=O)N4CCCCC4)ccc32)c1	none
C[C@@H]1CN([C@@H](C)CO)C(=O)c2cccc(NS(=O)(=O)c3ccc(F)cc3)c2O[C@H]1CN(C)Cc1ccc(Cl)c(Cl)c1	none
COC(=O)c1c(C)nn(-c2ccccc2)c1-c1cc(C)on1	none
CN(C)CCOC1C2CCC1N(C(=O)c1cscn1)C2 (configuration not stated)	none
COC(=O)c1ccc2nc(N)sc2c1	none
CCOC(=O)c1nc(N(CC)c2ccccc2)c2ccccc2n1	none
CC(C)c1sc(Cl)nc1C(=O)N1C[C@H]2[C@H](N)c3ccccc3[C@H]2C1	none
COc1ccc(-c2nc(NCCc3ccc(SC)cc3)c3ccccc3n2)cc1	none
COCCC(=O)NC(Cc1cccs1)c1nccs1 (configuration not stated)	none
CCC(=O)NCCc1csc(C2CCCN(C(=O)/C=C/c3cccc(Cl)c3)C2)n1 (configuration not stated)	Tgondii IFNg -78.7
Cc1cc(C)c2cc(C(=O)Nc3ccccc3SCc3cccc(Cl)c3F)[nH]c2c1	none
CC(=O)Nc1ccc(-c2cn(Cc3ccc(Cl)cc3)nn2)cc1	none
COc1ccc(-c2nc3c(s2)CN(C(=O)Nc2cc(C)ccc2C)CC3)cc1OC	none
C[C@@H]1CN([C@@H](C)CO)C(=O)c2cc(N(C)C)ccc2O[C@@H](C)CCCCO[C@@H]1CN(C)S(=O)(=O)c1cn(C)cn1	none
COc1ccc(-c2ccc(Nc3ccc(C(=O)N4CCCCCC4)cc3)nn2)cc1	Tgondii IFNg -83.6
CC(C)C[C@H](NC(=O)[C@H](Cc1ccccc1)NC(=O)c1cnccn1)B(O)O	Tgondii IFNg -81
CCc1c(C)c2ccc(OCC(=O)OC(C)C)c(C)c2oc1=O	none
c1ccc2sc(CCc3nc4ccccc4s3)nc2c1	none
Cc1cc(C)cc(NC(=O)N2CCC3(CC2)Nc2cc(F)ccc2-n2cccc23)c1	none
Cc1cc(C)c(NC(=O)c2nnn(Cc3nc(-c4ccc(Cl)cc4)oc3C)c2C)c(C)c1	none
CCOc1cccc(C2c3[nH]c4ccccc4c3CCN2C(=O)c2ccc(OC)cc2)c1 (configuration not stated)	Tgondii IFNg -93
COc1ccc2[nH]cc(C(=O)N3CCC4(CCCO4)CC3)c(=O)c2c1	none
Cc1ccc(-c2nc(Cn3nnc(-c4nc(-c5ccc(OC(C)C)cc5)no4)c3C)c(C)o2)cc1	none
CCCn1nc(C)cc1NC(=O)c1cccc(CN2CCCC2C)c1 (configuration not stated)	none
C/C=C/c1ccc(C2[C@H]3CNC[C@@H]2N3C(=O)NC2CCCCC2)cc1 (some centres not stated)	Tgondii IFNg -76!
Cn1ccnc1-c1ccc(NCC2COc3ccccc3O2)nn1 (configuration not stated)	none
NC(=O)c1csc(N2CCC(CO)(CC3CCCCO3)CC2)n1 (configuration not stated)	none
Cc1cc(F)ccc1NC(=O)CN1C(=O)CCc2cc(S(=O)(=O)N3CCCC3)ccc21	none
CO[C@@H]1CO[C@@]2(CCCN(C(=O)c3cccc(C)n3)C2)C1	none
CC(C)CN1CC[C@H]2[C@@H]1CCN2S(=O)(=O)Cc1ccccc1	none
Cc1ccc(C(=O)Oc2ccc(C)cc2-n2nc3ccccc3n2)cc1	none
Cc1ccc(C(C)CCN2CCC(O)(Cn3ccc4ncccc43)CC2)o1 (configuration not stated)	none
COc1ccc(N2CCN(Cc3ccnc(-c4ccncc4)n3)CC2)cc1	none
COc1cccc(-c2nc(Cc3nc(-c4ccccc4)oc3C)no2)c1	none
Cc1ccsc1CNc1ccc(C(=O)NCC(O)CO)cc1 (configuration not stated)	none
Cc1nc2c(c(=O)n1C)CCN(C(=O)NCc1ccco1)CC2	none
Cc1ccccc1C(NC(=O)Cn1[nH]c(=O)ccc1=O)c1ccncc1 (configuration not stated)	none
COc1ccc(S(=O)(=O)Nc2ccc3c(c2)C(=O)N([C@@H](C)CO)C[C@@H](C)[C@@H](CN(C)S(=O)(=O)c2ccc(Cl)cc2)OCCCC[C@H](C)O3)cc1	Tgondii IFNg -128
CCN(Cc1ccccc1)C(=O)CCN1CCCC1c1ccccn1 (configuration not stated)	none
Oc1ccc(OCc2ccccc2)cc1	none
CCOC(=O)c1nc(Nc2cccc(OC)c2)c2ccccc2n1	none
O=C1CCC(NCc2ccc(C(=O)N3CCCC3)cc2)CCN1CC1CC1 (configuration not stated)	none
COc1cc(NCCCc2nnc3ccccn23)ncn1	none
COCCO[C@@H]1C[C@@H]2CN(C(=O)c3cccn3C)CCN2C1	none
COc1ccc(C(=O)CC2(O)C(=O)Nc3ccc(C)cc32)c(OC)c1 (configuration not stated)	none
Cc1onc(C(=O)Nc2ccc3nc(Cc4ccccc4)[nH]c3c2)c1CN(C)C	none
CCn1c(C2CCCN(C(=O)CCn3cc(Cl)cn3)C2)nn(C)c1=O (configuration not stated)	none
CC(C)CN1C(=O)CCc2cc(NS(=O)(=O)c3ccc(F)cc3F)ccc21	none
CCOc1ccccc1-c1nc(Cn2ccn3nc(-c4ccccc4OC)cc3c2=O)c(C)o1	none
O=S(=O)(Nc1cc(Sc2ncn[nH]2)c(O)c2ccccc12)c1cccs1	Tgondii IFNg -98
COc1ccc(NC(=O)c2nnn(Cc3nc(-c4ccccc4)oc3C)c2C)cc1	Tgondii IFNg -94
O=C(Nc1ccccc1)N1CCCC2(CCCN2Cc2ccccc2F)C1 (configuration not stated)	none
Cc1onc(-c2c(Cl)cccc2Cl)c1C(=O)NC(=S)Nc1ccccc1	Tgondii IFNg -72.6
Cc1ccc(CN2CCN(c3ncc(C)c(N(C)C)n3)CC2=O)cc1	Tgondii IFNg -85
Cc1c(C(=O)N[C@H](C)C(=O)N2CCCC(C(=O)CS(C)(=O)=O)C2)[nH]c2ccccc12 (some centres not stated)	none
Cc1nn(CCC#N)c(C)c1Cc1c(Cl)cccc1Cl	Tgondii IFNg -111
Cc1nc(-n2cnnc2)ccc1-c1ccc2c(c1)OCO2	Tgondii IFNg -97
O=C1NCN(c2ccccc2)C12CCN(CCCC(c1ccc(F)cc1)c1ccc(F)cc1)CC2	Tgondii IFNg -80.9
CC(C)Cc1cc(C(=O)N2CCc3c(c(C(=O)N(C)Cc4cscn4)nn3CC3CC3)C2)no1	none
COc1ccc(-c2nc(NCCC(C)C)c3ccccc3n2)cc1	none
CO[C@H](CN(C)Cc1nccs1)[C@H](C)CN([C@@H](C)CO)S(=O)(=O)c1ccc(F)cc1	none
CCc1ccccc1S(=O)(=O)NCC(c1cccnc1)c1c[nH]c2ccccc12 (configuration not stated)	none
Cc1ccc(C2(O)CCN(C(=O)c3c(C)c4cccc(C)c4n3C)CC2)nc1	none
COc1ccc2c(c1)NC1(CCN(C(=O)COc3cccc(C)c3)CC1)c1cccn1-2	Tgondii IFNg -129
COc1ccc(C(=O)N2CCN(S(=O)(=O)c3cc4c5c(c3)CCC(=O)N5CCC4)CC2)cc1	none
CC(C)C(=O)N1Cc2ccccc2C2(CCN(Cc3cnn(C)c3)CC2)C1	none
